High-throughput results deposited in PubChem BioAssay by several laboratories.
The list is not random: actives were taken first. Their share in the collection is about 4.2%.
RecA splice inh: blocks M. tuberculosis RecA intein splicing. P9WHJ3. cell-free RecA intein splicing, fluorescence. inhibition, % (no concentration beside the values). hit rate 0.75% among 290,000; in the data active = inhibition above about 30%;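 note: 0% = vehicle wells and 100% = reference inhibitor control wells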
Target sequence (P9WHJ3 whole entry, looked up, canonical isoform): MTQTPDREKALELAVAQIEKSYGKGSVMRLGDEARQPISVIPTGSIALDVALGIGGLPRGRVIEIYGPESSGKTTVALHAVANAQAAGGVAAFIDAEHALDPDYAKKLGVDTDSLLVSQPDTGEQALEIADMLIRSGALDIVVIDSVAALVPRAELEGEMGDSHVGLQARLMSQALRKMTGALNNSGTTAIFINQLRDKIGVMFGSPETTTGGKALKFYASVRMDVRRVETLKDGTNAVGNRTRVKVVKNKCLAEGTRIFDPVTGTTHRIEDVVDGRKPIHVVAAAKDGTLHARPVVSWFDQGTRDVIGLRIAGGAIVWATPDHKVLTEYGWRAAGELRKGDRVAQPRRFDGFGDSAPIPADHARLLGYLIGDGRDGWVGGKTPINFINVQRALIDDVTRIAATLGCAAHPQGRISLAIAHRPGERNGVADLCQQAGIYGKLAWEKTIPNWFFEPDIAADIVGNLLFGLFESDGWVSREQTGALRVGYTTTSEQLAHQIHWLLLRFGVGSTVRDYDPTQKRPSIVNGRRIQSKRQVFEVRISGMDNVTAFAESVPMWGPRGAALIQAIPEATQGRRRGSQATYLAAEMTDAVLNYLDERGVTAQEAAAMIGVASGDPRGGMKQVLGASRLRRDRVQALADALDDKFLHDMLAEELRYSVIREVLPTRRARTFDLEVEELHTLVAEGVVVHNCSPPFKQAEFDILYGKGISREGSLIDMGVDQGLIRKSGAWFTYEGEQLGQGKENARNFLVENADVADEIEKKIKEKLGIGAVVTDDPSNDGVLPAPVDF
GDH-TPI counter: GDH-TPI coupled enzyme inhibition counter-screen. GDH-TPI coupled enzyme counterscreen, NADH absorbance. hit rate 1.2% among 360,000. AID 588335. inhibition, % at 4.8 µM; in the data active = inhibition above about 30%;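 note: 0% = DMSO wells and 100% = wells lacking the enzyme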
PrPC surface inh: inhibitors of human cell surface prion protein PrPC; P04156; TR-FRET read-out; inhibition, % at 13.8 µM; hit rate 0.43% among 370,000; in the data active = inhibition above about 24%; note: 0% = median of the test wells and 100% = reference compound wells
Mtb FBA inh: Mtb fructose-bisphosphate aldolase inhibition. P9WQA3. purified M. tuberculosis FBA, fluorescence read-out. inhibition, % at 1 µM. hit rate 2.3% among 360,000. AID 588726; in the data active = inhibition above about 27%;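 note: 0% = vehicle and 100% = reference inhibitor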
BJeLR lethal: kills HRASV12-expressing BJeLR cells | BJeLR (HRASV12) viability, CellTiter-Glo ATP luminescence, 48 h | inhibition, % (no concentration beside the values) | hit rate 0.17% among 300,000; in the data active = inhibition above about 50%
* marks the source's active call; other numbers are inactive results; / = no result shown; + = active, no number.

SMILES	RecA splice inh	GDH-TPI counter	PrPC surface inh	Mtb FBA inh	BJeLR lethal
Cc1cccc(C(=O)NNC2=CC(=O)CC(C)(C)C2)c1O	-2	37*	4	5	23
COc1ccccc1N1CCN(S(=O)(=O)c2ccc3c(c2)CCC(=O)N3)CC1	/	/	-2	/	/
O=c1oc2ccc(Cl)cc2nc1/C=C(\O)c1ccco1	-2	37*	-8	-2	3
COc1ccc(C(=O)Nc2ccc3c(c2)C(=O)N(C)[C@H]2CC[C@H](CC(=O)NCC4CC4)O[C@@H]2CO3)cc1	/	/	1	/	/
CNc1nc(-c2ccccn2)nnc1-c1ccccc1	3	5	8	1	-1
C[C@@H]1CCN(C2CC2)S(=O)(=O)c2ccc(N3CC[C@@H](N(C)C)C3)cc2O1	/	/	-2	/	/
COc1ccc(-c2cc(C(=O)N3CCCCCC3)c3cc(C)ccc3n2)cc1	1	11	-2	153*	-1
O=C(N/N=C/c1c(Cl)nc2ccccn2c1=O)c1cccnc1	4	31*	0	17	11
N[C@@H](Cc1ccc(N(CCCl)CCCl)cc1)C(=O)O	/	33*	5	5	/
Cc1cc(=O)oc2cc(OCC(=O)NCc3ccco3)ccc12	-2	8	1	10	-2
O=C(Nc1cccc(O)c1)c1cc(-c2cccs2)on1	3	-6	0	165*	6
CCOC(=O)c1sc(NC(=S)NC(=O)c2ccco2)nc1C	0	35*	8	1	-6
COc1ccc(/C(O)=C(\C#N)c2nc3ccccc3n2C)cc1OC	-2	51*	10	-4	1
O=C(CC1S/C(=N/N=C/c2c[nH]c3ccccc23)NC1=O)Nc1ccccc1 (centres undefined)	-2	47*	-7	-4	-6
Cc1c(Cc2ccccc2)c(=O)oc2c(CN(C)C)c(O)c(Cl)cc12	-349	17	-4	+	2
COC(=O)[C@]12C[C@H](CC(=O)NCc3cccs3)C(=O)N(Cc3ccccc3)C1=C[C@H](C(C)(C)C)O[C@@H]2C	/	/	7	/	/
O=C(N/N=C/C=C/c1ccccc1)c1cc(C2CC2)[nH]n1	-1	67*	-6	-1	7
COC(CNC(=O)c1coc2nc3ccccc3nc12)OC	-8	29	-6	120*	3
COc1cc(/C=C/C(=O)NCCN2CCOCC2)cc(OC)c1OC	-2	7	1	19	1
COc1ccccc1-c1c(C)oc2c(CN3CCCCC3C)c(O)ccc2c1=O (centres undefined)	0	20	1	145*	6
Cc1cc(NC(=O)COC(=O)c2ccccc2NCCO)no1	/	21	10	127*	/
COc1cc2c(cc1OC)C(c1ccc(-c3ccc(Cl)cc3Cl)o1)=NCC2	0	32*	3	2	-1
COc1ccccc1C(=O)Oc1ccc2ccc(=O)oc2c1	-87	16	4	117*	3
Cc1cc(OCC(=O)NC(Cc2ccc(Cl)cc2)C(=O)O)c2c(C)cc(=O)oc2c1 (centres undefined)	-1	6	-1	74*	-4
CN(C)c1cc[n+](CC(=O)c2ccc(-c3ccccc3)cc2)cc1	/	7	6	-1	15
SMILES	RecA splice inh	GDH-TPI counter	PrPC surface inh	Mtb FBA inh	BJeLR lethal
O=c1[nH]nc(N/N=C/c2ccccc2OC(F)F)c(=O)[nH]1	-11	42*	-9	3	11
C#CCNC(=O)C[C@H]1C[C@@]2(C(=O)OC)C(=C[C@H](C(C)C)O[C@@H]2C2CC2)N(CCc2ccc(OC)c(OC)c2)C1=O	/	/	-1	/	/
C=C(Cl)COc1ccc2c(CCC)cc(=O)oc2c1	3	9	7	16	-7
COC(=O)[C@]12C[C@H](CC(=O)N3CCOCC3)C(=O)N(Cc3ccco3)C1=C[C@H](COCc1ccccc1)O[C@@H]2C	/	/	6	/	/
COc1c2ccoc2nc2c(OC)c(OCC(OC(C)=O)C(C)(C)O)ccc12 (centres undefined)	0	17	-8	130*	-6
Cc1ccc(CNC(=O)c2ccc(S(=O)(=O)N3CCCCCC3)cc2)cc1	/	-6	8	-2	/
CCOC(=O)N1CCN(C(=O)C[C@H]2C[C@@]3(C(=O)OCC)CCCC4=C3N(CCC4)C2=O)CC1	/	/	-4	/	/
Cc1ccccc1-c1cccc2c3c([nH]c12)[C@@H]1C[C@H]2[C@@H](CN1CC3)[C@H](C)ON2C	/	/	-9	/	/
CCOC(=O)c1c[nH]c(=S)n(-c2ccccc2)c1=O	-3	39*	3	-4	-4
O=c1[nH]c(/C=C/c2ccccc2Cl)nc2ccccc12	-28	12	-5	5	-3
COC(=O)c1ccccc1S(=O)(=O)N1CCC(C(=O)NC2CCCCC2)CC1	/	12	6	-2	/
Cc1ccc(C(=O)NC2CCCCN(Cc3cccc(F)c3)C2=O)cc1 (centres undefined)	/	/	3	/	/
CCOC(=O)[C@]12CCCCC/C=C\1N(Cc1ccc(OC)cc1)C(=O)[C@H]2CC(=O)NCCC(C)C	/	/	10	/	/
CCn1c(=O)c2cc(C(=O)N3CCOCC3)sc2c2ccccc21	1	29	1	17	-11
COc1ccc(/C=C/C(=O)N/C(=C\c2ccco2)C(=O)NCCc2nc3ccccc3[nH]2)cc1	6	34*	-14	-3	4
COc1ccc(CC(=O)NCC(=O)N=Nc2c(O)[nH]c3ccccc23)cc1	1	10	-8	-3	3
Cc1noc(/C=C/N(C)C)c1S(=O)(=O)N1CCCC(C(=O)NCc2ccccc2Cl)C1 (centres undefined)	/	32*	-1	-1	2
Cn1c(=O)c2cc(NC(=O)CCc3cccnc3)ccc2n1Cc1cccc(C(F)(F)F)c1	/	5	7	141*	/
COc1ccc([N+](=O)[O-])cc1-c1[nH]c(-c2ccc(C(=O)O)cc2)nc1-c1ccccc1	2	37*	-14	3	-4
CCOc1ccc(-n2c(SCC(=O)Nc3cccc4ccccc34)nnc2-c2ccncc2)cc1	/	/	-4	/	/
O=c1[nH]c(-[n+]2ccccc2)c(/C=N/N=C(\[O-])c2ccccc2)s1	3	57*	-33	-10	7
CC(C)(C)N1Cc2nnn(Cc3ccccc3)c2-c2ccccc2S1(=O)=O	/	/	-4	/	/
CC(C)(C)C(=O)OC12CCCN(C1)/C(=C/c1ccncc1)C2 (centres undefined)	/	/	9	/	/
CC(CC(=O)Nc1ccc2c(c1)c(=O)n(C)n2Cc1ccc(F)cc1)c1ccccc1 (centres undefined)	/	2	24	130*	/
CCSc1nc2ccc(OC)cc2cc1C#N	-2	9	8	6	3
COCCN=C1Sc2ccccc2[C@@H]2C[C@H]3[C@H](CON3C)CN12	/	/	-4	/	/
CCOC(=O)c1ccc2[nH]c(C)c(CCC(C)=O)c(=O)c2c1	-2	21	1	20	9
CCCC1(c2ccccc2)NC(=O)N(CC(=O)N2CC(=O)Nc3ccccc32)C1=O (centres undefined)	/	8	-9	5	/
